The results in this text go back to ChEMBL document CHEMBL1157539, “Thousands of chemical starting points for antimalarial lead identification” (Nature, 2010).

In all, about 13,000 compounds went through this assay and fewer than 10 showed an effect of 50% or more. Not all results are given here.

The assay has as its system Plasmodium falciparum. The experiment in a line: GSK_TCMDC: Inhibition of Plasmodium falciparum 3D7 LDH activity, using an LDH reporter assay. Test compounds present at 2uM. The assay is classed as functional, organism-based. In general terms: A reporter such as luciferase makes a cellular process visible.
In general, inhibition refers to the percentage by which the read-out fell short of the control. Regarding `c1ccc(-c2ccc(-c3csc(Nc4ccncc4)n3)cc2)cc1`, the inhibition came out at 3%.

For `Cc1ccc2nc(C)cc(N/N=C/c3ccc([N+](=O)[O-])o3)c2c1`, the inhibition came out at 0%.

The compound `O=C(Nc1ccsc1)Nc1cccc(-c2cccc(-c3nc4cc(F)ccc4[nH]3)c2)c1` came in with an inhibition of 2%.

For `OCC(c1ccccc1)n1c(COc2ccc(Cl)cc2)nc2c(OCCCN3CCCCC3)cccc21` (stereo not given), the inhibition came to 0%.

For the compound `CCN1CCC(N(Cc2ccc(-c3ccc(C(F)(F)F)cc3)cc2)C(=O)Cn2c(CCc3cccc(F)c3F)cc(=O)c3c2CCCC3)CC1`, the inhibition was 0%.

For the compound `COc1ccc2c(NN=Cc3cccc(F)c3)ccnc2c1`, the inhibition turned out to be 0%.

With `N#Cc1ccc(N2CCN(Cc3cccc(-c4ccc(-c5nc6cc(C(F)(F)F)ccc6[nH]5)cc4)c3)CC2)nc1`, the inhibition is 0%.

As to `Nc1nc(N)c2c(ccc3[nH]c(-c4ccccc4Cl)nc32)n1`, the inhibition stood at 0%.

In turn, `C=CCc1cccc(OC)c1OCCCON1C(=N)N=C(N)NC1(C)C` had an inhibition of 0%.

`CC(C)CCn1c(Sc2ccc(C#N)c([N+](=O)[O-])c2)nnc1-c1ccc(Cl)cc1` yielded an inhibition of 0%.

As to `Cc1n[nH]c2ccc(-c3ccc4nccc(N5CCC(N)CC5)c4c3)cc12`, the inhibition stood at 0%.

For the compound `CCOc1ccc2c(=NN=Cc3ccccc3F)cc(C)[nH]c2c1`, the inhibition came out at 0%.

`COc1cc(CN=C(S)NN=C(C)c2ccccn2)cc(OC)c1OC` showed an inhibition of 0%.

On to `COc1ccc2c(c1)CC(C)(C)NC2CCCCCCCCC1NC(C)(C)Cc2cc(OC)ccc21` (stereo not given), for which the inhibition was determined as 0%.

Regarding `CCCC(=O)c1cnc2c(OCCCc3c[nH]cn3)cccc2c1Nc1c(C)cccc1C`, the inhibition was 3%.

`CC[C@H](N/C(=N\c1ccc(-c2ccccc2)cc1)Nc1ccc(C#N)cc1O)c1ccccc1` registered an inhibition of 4%.

As to `COc1c(Br)cc(Br)cc1-c1ccc(CN2CC3CCC2CC3)[nH]1`, the inhibition was 0%.

In the case of `CCCCCCN1CCC(NCc2ccc(Cl)cc2)CC1`, the inhibition came to 0%.

In turn, `COc1cc(NC(=O)c2sc(-c3ccc(Cl)cc3)cc2NC(=O)c2cccc(N(C)C)c2)ccc1OCCN1CCCC1` returned an inhibition of 0%.

On to `CCN(C1CCCCC1)S(=O)(=O)c1ccc(OC)c(N2CCN(C(=O)C(Cl)(Cl)Cl)CC2)c1`, for which the inhibition was 3%.

As for `O=C(NCCCN1CCOCC1)c1cccc(Nc2nccc(Nc3ccc(Oc4ccccc4)cc3)n2)c1`, the inhibition was 0%.

With `CCC(=O)N(c1ccccc1)C1CCN(CCCC(NC(=O)c2cc(C(F)(F)F)cc(C(F)(F)F)c2)c2ccc(Cl)c(Cl)c2)CC1` (stereo not given), the inhibition was 0%.

Turning to `O=C(/C=C/c1ccc(-c2nc3ccc(Cl)cc3[nH]2)cc1)NC1CCN(Cc2ccccc2)CC1`, the inhibition came to 0%.

In turn, `CN(C)c1ccc(-c2csc(C(=O)NC3CCN(CCC(C)(C)C)C3)c2)cc1` (stereo not given) showed an inhibition of 2%.

The compound `NC(=O)c1cccc(C(=O)Nc2cccc(-c3cccc(-c4nc5cc(F)ccc5[nH]4)c3)c2)c1` came in with an inhibition of 1%.
